Test results from PubChem BioAssay AID2253 (Southern Research Specialized Biocontainment Screening …, 2010).
In all, about 2,200 compounds went through this assay and about 1,300 (59%) were called active. How the calls were made is not given here. So high a share suggests a set chosen from earlier hits. The list is a sample of the results. Entries with a potency or affinity are not part of this list.

experiment: human monocytic cell viability reduction – S. typhimurium screen hits, cytotoxicity control for Salmonella PhoP regulon inhibitors, dose response (AID 2253); settings: THP-1 viability, CellTiter-Glo luminescence, 72 h; series mostly up to 50 µM; viability: at the top concentration

Row | Compound | viability
1 | Nc1nnc(-c2cccc(Cl)c2Cl)c(N)n1 | 90.1% (inactive)
2 | CCn1cc(C(=O)O)c(=O)c2cc3c(cc21)OCO3 | 100% (inactive)
3 | CCCn1c(N)c(C(=O)COC(=O)c2c(C)noc2C)c(=O)n(C)c1=O | 81% (inactive)
4 | Cc1ccccc1-n1c(=O)c2ccccc2n2cnnc12 | 98.5% (inactive)
5 | O=C(O)Cn1cc(C(=O)c2ccco2)c2ccccc21 | 102% (inactive)
6 | Cc1cc(C(=O)COC(=O)CNC(=O)c2ccco2)c(C)n1Cc1ccco1 | 90.9% (inactive)
7 | COc1ccc(N2CCN(C(=O)C3CCCO3)CC2)cc1 (stereo unspecified) | 91.3% (inactive)
8 | Cc1ccc(C)n1-c1cccc(N)c1 | 95.7% (inactive)
9 | N/C(=N\OC(=O)c1ccc(F)cc1)c1nonc1N | 82.5% (inactive)
10 | Cc1cc(C(=O)N/N=C/c2ccc[nH]2)no1 | 98.2% (inactive)
11 | CC(=O)N/N=C/c1ccc(OCCOc2ccc(Br)cc2)cc1 | 103% (inactive)
12 | CCOC(=O)C1=C(C)N(CCO)C(=O)NC1c1cccc(O)c1 (stereo unspecified) | 93.5% (inactive)
13 | Cc1cc(C)n(-c2ccc(C(=O)OCC(=O)Nc3ccc([N+](=O)[O-])cc3)cc2)n1 | 83.8% (inactive)
14 | Cc1ccc(/C=N/NC(=O)Cn2cnc3ccccc32)o1 | 81.5% (inactive)
15 | C=CCNC(=O)CC(=O)N/N=C/c1ccc(C(=O)OC)cc1 | 93.1% (inactive)
16 | COc1ccc(OC)c(C(C(=O)NCc2ccco2)N(C(=O)Cn2nnc3ccccc32)C(C)C)c1 (stereo unspecified) | 86.7% (inactive)
17 | O=C(C1CCN(C2CC(=O)N(Cc3ccccc3)C2=O)CC1)N1CCCCCC1 (stereo unspecified) | 110% (inactive)
18 | Cc1ccc(S(=O)(=O)N2C(=O)CCC2C(=O)N2CCN(C)CC2)cc1 (stereo unspecified) | 80.2% [at 25 µM] (inactive)
19 | CCn1cc(C(=O)NCCCN(C)C)c(=O)c2cc(F)c(N3CCN(C)CC3)cc21 | 90.6% (inactive)
20 | Cc1cccc(-n2nc3c(c2NC(=O)c2ccco2)CSC3)c1C | 92.4% (inactive)
21 | CC(=O)Nc1ccc(-n2nnnc2SCC(=O)Nc2cccc(NC(=O)c3ccco3)c2)cc1 | 95% (inactive)
22 | O=C(Nc1cccc(-c2cn3cccnc3n2)c1)c1ccco1 | 82.7% (inactive)
23 | O=C(NC1CCCCC1)n1c(=O)oc2ccc(Cl)cc21 | 83.7% (inactive)
24 | Cc1ccc(C(=O)C(OC(=O)COc2ccccc2C)c2ccccc2)cc1 (stereo unspecified) | 93% (inactive)

Row | Compound | viability
25 | Cc1ccc(C(=O)N2CC3(C(C)C)CN(C(=O)c4ccc(C)cc4)CC(C(C)C)(C2)C3=O)cc1 | 104% (inactive)
26 | COC(=O)c1cc(C#N)c(Oc2ccc(F)cc2)nc1C | 97.7% (inactive)
27 | Nc1nc(Nc2ccc(Cl)cc2)n[nH]1 | 95.1% (inactive)
28 | COC(=O)CSc1nc(SCc2ccccc2Cl)nc2c1CCCC2 | 107% (inactive)
29 | CCCCCNS(=O)(=O)c1cc(C)ccc1OC | 83.1% (inactive)
30 | CCCCn1nnnc1NCc1cc(OC)c(OC)cc1OC | 100% (inactive)
31 | COc1ccc(C(C)C)cc1S(=O)(=O)Nc1ccc(Cl)cn1 | 84.3% [at 25 µM] (inactive)
32 | C=CCNC(=O)C(=O)NN=C1CCN(C)CC1 | 101% (inactive)
33 | COc1ccc(N2CCN(C(=O)Nc3ccc(S(=O)(=O)N(C)C)cc3)CC2)cc1 | 107% (inactive)
34 | CCOCCCNC(=S)Nc1cc(C)cc(C)c1 | 89% (inactive)
35 | COCCSc1ccccc1C(=O)NCC1CCCO1 (stereo unspecified) | 95.3% (inactive)
36 | COc1cccc(-c2nc(-c3ccc(Br)o3)no2)c1 | 89% (inactive)
37 | COCCNC(=S)N(Cc1cccnc1)Cc1ccc(OC)c(OC)c1 | 81% (inactive)
38 | CC1=C(C(=O)Nc2cccnc2)C(c2ccccn2)n2nnnc2N1 (stereo unspecified) | 92% (inactive)
39 | CCOC(=O)C1=C(C)NC(=O)NC1c1ccsc1 (stereo unspecified) | 87.3% (inactive)
40 | CN1C(=O)CC(P(=O)(c2ccccc2)c2ccccc2)N(C)C1=O (stereo unspecified) | 92.1% (inactive)
41 | Cc1cn([C@H]2C[C@H](N=[N+]=[N-])[C@@H](CO)O2)c(=O)[nH]c1=O | 89.7% (inactive)
42 | C#CC(C)(CC)NC(=O)c1cc(OC)c(OC)c(OC)c1 (stereo unspecified) | 90.4% (inactive)
43 | COc1nsnc1NS(=O)(=O)c1ccc(NC(=S)NC(=O)c2ccncc2)cc1 | 100% (inactive)
44 | CCn1nnc(-c2ccccc2NS(=O)(=O)c2ccc(S(=O)(=O)N3CCCCCC3)cc2)n1 | 101% [at 12.5 µM] (inactive)
45 | Cc1nc(CC(=O)c2ccc(O)cc2O)cs1 | 93.4% (inactive)
46 | CC(=O)Nc1nc(-c2ccc(Cl)cc2)nc(C)c1C(C)=O | 93.3% (inactive)
47 | OCCNc1ccc(Cl)cc1 | 91.2% (inactive)
48 | C#CCOc1c(Cl)cc(/C=N/O)cc1OC | 84.1% (inactive)

Row | Compound | viability
49 | CC(C(=O)NC1C=CS(=O)(=O)C1)N1C(=O)/C(=C/c2ccc(Cl)cc2)SC1=S (stereo unspecified) | 99% (inactive)
50 | COc1cc(C)c(Cc2cnc(N)nc2N)cc1OC | 84.8% (inactive)
51 | CCn1cc(C(=O)O)c(=O)c2cc(Br)ccc21 | 96% (inactive)
52 | Cc1ccc(OCc2nnc(SCC(=O)Nc3ccc4c(c3)OCO4)n2C)cc1 | 103% (inactive)
53 | COc1ccc(NC(=O)CSc2nccn2-c2ccccc2)cc1 | 83.9% (inactive)
54 | Cc1cc(C)c(C#N)c(SCC(O)CS(=O)(=O)Cc2ccccc2)n1 (stereo unspecified) | 82.1% (inactive)
55 | CCn1c(Cc2c(C)[nH]c3ccccc23)n[nH]c1=S | 94.3% (inactive)
56 | O=C1CSc2ccccc2N1Cc1ccc(F)cc1 | 91.5% (inactive)
57 | COc1cc(C2SCC(=O)N2c2nnc(C34CC5CC(CC(C5)C3)C4)s2)cc(OC)c1OC (stereo unspecified) | 100% (inactive)
58 | C/C(=C\c1ccco1)C1Nc2cccc3cccc(c23)N1 | 116% (inactive)
59 | CN1CCN(C(c2cccc(C(F)(F)F)c2)c2nnnn2C(C)(C)C)CC1 (stereo unspecified) | 90.2% (inactive)
60 | O=C(O)c1cc(O)c2c(c1)[C@@H]([C@H]1c3cc(C(=O)O)cc(O)c3C(=O)c3c(O[C@@H]4O[C@H](CO)[C@@H](O)[C@H](O)[C@H]4O)cccc31)c1cccc(OC3O[C@H](CO)[C@@H](O)[C@H](O)[C@H]3O)c1C2=O (stereo partly specified) | 96.5% (inactive)
61 | CN1CCN(c2c(F)cc3c(=O)c(C(=O)O)cn4c3c2OCN4C)CC1 | 99.9% (inactive)
62 | COc1ccc(-n2c(=O)c3ccccc3n(CC(=O)Nc3cc(C)on3)c2=O)cc1OC | 103% (inactive)
63 | CCn1cc(C(=O)O)c(=O)c2cc(F)c(N3CCN(C(=S)NC(=O)c4ccc(F)c(F)c4)CC3)cc21 | 91.9% (inactive)
64 | COc1ccccc1CC1(C)NC(=O)N(CC(=O)N2CC(C)OC(C)C2)C1=O (stereo unspecified) | 103% (inactive)
65 | CCn1nc(C(=O)O)c(=O)c2cc3c(cc21)OCO3 | 103% (inactive)
66 | Cc1snc(S(=O)(=O)/C(C#N)=N\Nc2ccccc2)c1C#N | 85.4% (inactive)
67 | COc1ccc(N2C(=O)[C@@H]3[C@H](C2=O)[C@H]2c4ccccc4C=CN2[C@@H]3C(=O)Nc2ccccc2)cc1 | 91.8% (inactive)
68 | O=C(c1ccccc1)N1CCSC1=S | 91.7% (inactive)
69 | CC(CN1CCOCC1)C(=O)c1ccccc1 (stereo unspecified) | 85% (inactive)
70 | CCC(CC)C(=O)Nc1cccc(C(=O)N2CCCC2)c1 | 90% (inactive)
71 | CC(C)NC(=O)/C(=N\O)c1ccccc1 | 108% (inactive)
72 | Cc1cc(C(C)c2ccccc2)c(O)c(CN2CCOCC2)c1C (stereo unspecified) | 91.4% (inactive)

Row | Compound | viability
73 | CCCCCOc1ccc(NC(=O)C(=O)NCCC2=CCCCC2)cc1 | 103% (inactive)
74 | O=C(CSc1nncs1)Nc1ccc2c(c1)OCCO2 | 84.8% (inactive)
75 | CC(O)CNc1cc(N)c([N+](=O)[O-])cc1[N+](=O)[O-] (stereo unspecified) | 85.4% (inactive)
76 | CCNC(=O)COC(=O)CCC(=O)c1cccs1 | 91.3% (inactive)
77 | COCCNS(=O)(=O)c1cccn1-c1ncc(C(F)(F)F)cc1Cl | 85.5% (inactive)
78 | Cc1cc(C)cc(-n2nc(C)cc2N)c1 | 86.2% (inactive)
79 | Cc1cccc(NC(=O)CCC(=O)OCc2ccc(Br)cc2)c1 | 97.5% (inactive)
80 | CCOC(=O)CN1C(=O)C(C)(C)Oc2ccc(C(=O)Nc3ccccc3OC)cc21 | 84.7% (inactive)
81 | O=C(O)C1CCC(N2C(=O)C3CCCCC3C2=O)CC1 (stereo unspecified) | 91.5% (inactive)
82 | COC(=O)c1ccc(CSc2nnnn2-c2ccccc2)o1 | 84.5% (inactive)
83 | Cc1ccccc1-n1nc(-c2ccc(N)cc2)cc1N | 102% (inactive)
84 | O=C(NCc1ccccn1)Nc1cccc(Cl)c1 | 88.9% (inactive)
85 | CN(C)C(CNC(=O)Nc1cccc(Cl)c1)c1cccnc1 (stereo unspecified) | 102% (inactive)
86 | O=C(CSCc1ccccc1)Nc1ccc2c(c1)OCO2 | 93.8% (inactive)
87 | CC(=O)c1cccc(NC(=O)Nc2cc3sccc3n2C)c1 | 107% (inactive)
88 | Cc1cc(CNC(=O)Nc2ccc3c(c2)OCO3)nn1C | 92.9% (inactive)
89 | CC(=O)c1cccc(NC(=O)Nc2cccs2)c1 | 80.3% (inactive)
90 | Cc1ccccc1CS(=O)(=O)c1snnc1C | 96.2% (inactive)
91 | CCOC(=O)c1cnc2ccccc2c1Nc1ccc2c(c1)OCCO2 | 86.5% (inactive)
92 | CCOC(=O)c1cnc2ccc(OC)cc2c1Nc1ccc2c(c1)OCCO2 | 83.7% (inactive)
93 | Cc1cc(Nc2ccccc2F)n2ncnc2n1 | 88.2% (inactive)
94 | Cc1nn(-c2ncc(C(F)(F)F)cc2Cl)c(=O)n1-c1cccc(Cl)c1 | 85.9% (inactive)
95 | N/C(=N\OC(=O)Nc1ccc(Cl)cc1)c1ncc(C(F)(F)F)cc1Cl | 80.3% (inactive)
96 | CCCCNC(=O)OC1CCS(=O)(=O)C1 (stereo unspecified) | 95.9% (inactive)

Row | Compound | viability
97 | Cc1ccc2nc(-c3ccc(Br)o3)oc(=O)c2c1 | 82.7% (inactive)
98 | COC(=O)C1=C(C)N(C)C(=O)/C1=C\c1ccco1 | 85% (inactive)
99 | C=CC1=C(C(=O)O)N2C(=O)[C@@H](NC(=O)/C(=N\O)c3csc(N)n3)[C@H]2SC1 (stereo in doubt) | 94.7% (inactive)
100 | O=C1CC(SCc2nc3ccccc3[nH]2)C(=O)N1c1ccc(Cl)cc1 (stereo unspecified) | 96.6% (inactive)
101 | O=C(NC1CCCCC1)C(c1ccncc1)N(CC1CCCO1)C(=O)C(F)(F)F (stereo unspecified) | 93.5% (inactive)
102 | O=C(Nc1ccc(Cl)cc1)N1CC=CCC1 | 90.5% (inactive)
103 | Cn1cccc1CC(=O)NNC(=S)Nc1ccc(Cl)cc1 | 113% (inactive)
104 | CCC(CC)c1nnc(NC(=O)Oc2ccccc2)s1 | 84% (inactive)
105 | CCN(CC(=O)N1CCN(Cc2ccccc2)CC1)S(=O)(=O)c1ccc(F)cc1 | 85.8% (inactive)
106 | Cc1ccccc1NC(=O)Nc1cccs1 | 92.4% (inactive)
107 | S=C(Nc1ccc2snnc2c1)N1CCN(c2ccccn2)CC1 | 96.9% (inactive)
108 | CCN(CC)CCN(Cc1cc2cc3c(cc2[nH]c1=O)OCCO3)C(=O)NC1CCCCC1 | 89.8% (inactive)
109 | COc1ccccc1NC(=S)NC(=O)C(C)(C)C | 102% (inactive)
110 | Nc1ccc2c(c1)C(=O)N(CC1CCCO1)C2=O (stereo unspecified) | 96.7% (inactive)
111 | Nc1ccc2oc3ccccc3c2c1 | 108% (inactive)
112 | CCOC(=O)c1cn(CC)c2cc(N3CCOCC3)c(F)cc2c1=O | 87.9% [at 25 µM] (inactive)
113 | CCCc1cc(N2CCN(c3ccccn3)CC2)n2nc(C)c(-c3ccccc3)c2n1 | 100% (inactive)
114 | CCCN(CCC)CCCNS(=O)(=O)c1ccc2c(c1)oc(=O)n2C | 87.8% (inactive)
115 | O=C(O)CCc1nn2c3ccccc3n(CC(=O)c3ccccc3)c2nc1=O | 94.2% (inactive)
116 | COC(=O)Cn1c(C)nc2ccccc21 | 101% (inactive)
